The text below walks through data of PubChem BioAssay (EPA / NIEHS).

Usually AC50 stands for the concentration at which the activity in the assay is half-maximal.

Calls of active or inactive are those of the source. Rule for the calls: active = hit-call score of the fitted dose curve at least 0.9, where 1 is the maximum; inactive = score below 0.9.

The experiment in a line: ATG_M_19_CIS: Attagene CIS-FACTORIAL HepG2 Assay for M19 Transcription Factor (Internal Marker) (AID 2282939). To be noted: HepG2 Attagene CIS-FACTORIAL M19 internal marker reporter; actives raise or lower the signal. As for the experimental part:
ATG_CIS is a cell-based, multiplexed-readout assay that uses HepG2, a human liver cell line, with measurements taken at 24 hours after chemical dosing in a 24-well plate.ATG_M_19_CIS is one of 52 assay component(s) measured or calculated from the ATG_CIS assay. It is designed to make measurements of mRNA induction, a form of inducible reporter, as detected with fluorescence intensity signals by Reverse transcription polymerase chain reaction (RT-PCR) and Capillary electrophoresis technology.Data from the assay component ATG_M_19_CIS was analyzed into 1 assay endpoint. This assay endpoint, ATG_M_19_CIS, was analyzed with bidirectional fitting relative to DMSO as the negative control and baseline of activity. Using a type of inducible reporter, measures of mRNA for gain or loss-of-signal activity can be used to understand the background control at the transcription factor-level as they relate to the gene . Furthermore, this assay endpoint can be referred to as a secondary readout, because this assay has produced multiple assay endpoints where this one serves a background control function. To generalize the intended target to other relatable targets, this assay endpoint is annotated to the background measurement intended target family, where the subfamily is internal marker.
Human liver HepG2 cells are transiently transfected with multiple reporter transcription units (MRTUs) in 6-well plates using FuGene 6 reagent (Roche; 3 ml FuGene/1 mg DNA). The MRTU constructs are regulated by a cis-regulating element (promoter). […] A major difference between the CIS and TRANS system is that in CIS activities of endogenous TFs are measured, whereas the TRANS assay evaluates changes in activities of exogenous, chimeric NR-Gal4 proteins. […] At the end of 24 hour incubation, total RNA was isolated using TriZol reagent (Invitrogen). The isolated RNA is then reverse-transcribed using oligo(dT) primer and Mo-MLV reverse transcriptase (Invitrogen) with DNAse I (Ambion) treatment for 30 min. The one-tenth of the produced cDNA was amplified by PCR using Taq DNA polymerase (Invitrogen) and two reporter sequence-specific primers. The PCR products were fluorescently labeled by primer extension with 6-arboxyfluorescein (6-FAM) 5'-labeled reporter sequence-specific primer (2 min at 95 C, 20 s at 68 C and 10 min at 72 C) and these products were digested with 5U of HpaI (New England Biolabs) for 2h at 37 C. The fragments were purified using Qiaquick PCR columns (Qiagen), analyzed on an ABI 3130xL genetic analyzer (Applied Biosystems) with peak positions identified by using a set of X-rhodamine (ROX)-labeled MapMarker1000 molecular weight standards (BioVentures). The raw capillary electrophoresis data was processed using Attagraph software (Attagene).
Take `CNCc1ccc(NC(=O)c2c[nH]c3c2C(=O)CCC3)cc1`: the result was inactive.

On to `COc1cccc(-c2ccc(/C=C\CN3CCCCCC3)cc2Cl)c1`, for which the outcome was inactive.

In the case of `CC(C)CCCCCCCOC(=O)CCCCC(=O)OCCCCCCCC(C)C`, the result was inactive.

With `Cc1ccc(N)cc1O`, the molecule was classed as inactive.

In the case of `O=C(O)CCN(C1(C(=O)NO)CCCC1)S(=O)(=O)c1ccc(Oc2ccc(F)cc2)cc1`, the outcome was inactive.

For `CCCCCCc1ccc(O)cc1O`, the molecule was classed as inactive.

Consider `O=c1n(CC2CO2)c(=O)n(CC2CO2)c(=O)n1CC1CO1` (stereo not given), for which the outcome was inactive.

In the case of `Fc1ccccc1[C@@H](F)COC1CCC(Nc2ncnc3[nH]ncc23)CC1` (stereo not given in full), the outcome was inactive.

For `O=C1CCCCCN1`, the molecule was called inactive.

Regarding `CCNc1ccccc1`, the molecule was classed as inactive.

In the case of `CCCCCCCCCCCCCCCO`, the result was inactive.

For the molecule `CC(=O)OC[C@H]1O[C@@](COC(C)=O)(O[C@H]2O[C@H](COC(C)=O)[C@@H](OC(C)=O)[C@H](OC(C)=O)[C@H]2OC(C)=O)[C@@H](OC(C)=O)[C@@H]1OC(C)=O`, the outcome was inactive.

`CCCC(=O)OCC`: the outcome was inactive.

For the molecule `C1N2CN3CN1CN(C2)C3`, the call was inactive.

For the molecule `CC(C)CC(C)(O)C#CC(C)(O)CC(C)C` (stereo not given), the molecule was called inactive.

For `CCCCC(CC)COC(=O)CCCCCCCCC(=O)OCC(CC)CCCC` (stereo not given), the call was inactive.

Take `COC(=O)c1c(Cl)c(Cl)c(C(=O)OC)c(Cl)c1Cl`: the result was inactive.

On to `Cc1ccc(C)c(O)c1`, for which the result was inactive.

Turning to `Cc1[nH]cnc1C[C@H]1CCc2c(C)c3ccccc3n2C1=O`, the result was inactive.

Turning to `CC(C)CCO`, the outcome was inactive.

Take `C[C@](N)(Cc1ccc(O)c(O)c1)C(=O)O`: the result was inactive.

For `CC(=O)OCCC(C)C`, the molecule was classed as inactive.

In the case of `CC(=O)c1ccc2c(c1)[C@H](NC(=O)c1ccc(F)cc1)[C@@H](O)C(C)(C)O2`, the result was inactive.

Take `CC[C@H](C)C(=O)O[C@H]1C[C@@H](C)C=C2C=C[C@H](C)[C@H](CC[C@@H]3C[C@@H](O)CC(=O)O3)[C@H]21`: the result was inactive.

Regarding `O=C(OC[C@H]1O[C@@H](OC(=O)c2cc(O)c(O)c(OC(=O)c3cc(O)c(O)c(O)c3)c2)[C@H](OC(=O)c2cc(O)c(O)c(OC(=O)c3cc(O)c(O)c(O)c3)c2)[C@@H](OC(=O)c2cc(O)c(O)c(OC(=O)c3cc(O)c(O)c(O)c3)c2)[C@@H]1OC(=O)c1cc(O)c(O)c(OC(=O)c2cc(O)c(O)c(O)c2)c1)c1cc(O)c(O)c(OC(=O)c2cc(O)c(O)c(O)c2)c1`, the call was inactive.

As to `CC1(C)C(=O)N(Br)C(=O)N1Br`, the result was inactive.

As to `CC(C)(O)c1coc(S(=O)(=O)NC(=O)Nc2c3c(cc4c2CCC4)CCC3)c1`, the call was inactive.

With `O=C(NS(=O)(=O)/C=C/c1ccccc1)c1ccc(F)cc1Cl`, the outcome was inactive.

With `CCc1cc(SCc2sc(-c3ccc(C(F)(F)F)cc3)nc2CN2CCN(c3ccc(OC)cc3)CC2)ccc1OCC(=O)O`, the call was inactive.

Take `Cn1cnc([N+](=O)[O-])c1Sc1ncnc2nc[nH]c12`: the result was inactive.

On to `CC(C)=CCCC(C)=CC=O`, for which the molecule was classed as inactive.

Regarding `Cc1ccc(O)cc1`, the call was inactive.

As for `CC(O)CN(CCN(CC(C)O)CC(C)O)CC(C)O` (stereo not given), the molecule was called inactive.

With `Cn1c(=O)c2c(ncn2C)n(C)c1=O`, the molecule was called inactive.

Regarding `CNS(=O)(=O)c1cc(C(=O)N2CCC(CCN3C4CCC3CC(n3c(C)nc5ccccc53)C4)(c3cccc(F)c3)CC2)c(Cl)cc1F` (stereo not given), the outcome was inactive.

In the case of `C=CCCCCCCCCC(=O)O`, the outcome was inactive.

Consider `Cc1ccc(S(=O)(=O)O)cc1C`, for which the molecule was called inactive.

Turning to `CCn1nc(Cc2ccccc2)cc1C1CCN(C[C@H]2C[C@H](N(C)[C@@H](C(=O)O)C(C)C)C[C@@H]2c2cccc(F)c2)CC1`, the call was inactive.

With `CC(C)CCCCCCOC(=O)c1ccc(C(=O)OCCCCCCC(C)C)c(C(=O)OCCCCCCC(C)C)c1`, the molecule was called inactive.

On to `CC(C)c1cccc(C(C)C)c1N1C(=O)c2ccc(O)cc2C1=O`, for which the concentration at half-maximal activity (AC50) was 182 µM (active).
